Measured values from the supplement of paper PMC7156485.
± gives the standard deviation of the averaged measurements.

Columns and labels:
Settings in all cases: concentration: 10 µM; 24 h
[1] = system: HCC1569; experiment: cell number relative to DMSO (% of DMSO); higher = more cells (less growth inhibition / toxicity)
How it was run: (§1)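 HCC1569 and TDF cells were seeded at 800 per well in 384-well plates in RPMI with 10% FBS and treated with compounds at 10 µM for 24 h at 37 °C, in triplicate. After fixation in 3.7% formaldehyde, cells were stained with a rabbit anti-H1.0 antibody, an AlexaFluor 647 secondary and DAPI, and six fields per well were imaged at ×10. H1.0 nuclear intensity or cell number is given as percent of the plate control, using the median of replicates, with HCC1569 values smoothed for positional effects.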

[2] = system: TDF; experiment: as above
How it was run: as §1

[3] = system: TDF; experiment: H1.0 immunofluorescence intensity relative to DMSO (% of DMSO); higher = stronger H1.0 induction, active = 120 or more
How it was run: as §1

[4] = system: HCC1569; experiment: H1.0 immunofluorescence intensity relative to DMSO (% of DMSO); higher = stronger H1.0 induction, active = 140 or more
How it was run: as §1
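For H1.0 immunofluorescence intensity relative to DMSO in this document: TDF is a line of transformed human dermal fibroblasts of mesenchymal origin.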
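For cell number relative to DMSO in this document: TDF denotes transformed human dermal fibroblasts of mesenchymal origin.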

| Compound | cell number [1] | cell number [2] | H1.0 immunofluorescence intensity [3] | H1.0 immunofluorescence intensity [4] |
| --- | --- | --- | --- | --- |
| CCC12CCCN3CCc4c(n(c5ccccc45)C(O)(C(=O)OC)C1)C32 (configuration not stated) [Vincamine] | 101 | 95.8 | 102 (inactive) | 86.2 (inactive) |
| CN(C)CCCC1(c2ccc(F)cc2)OCc2cc(C#N)ccc21 (configuration not stated) [Citalopram] | 103 | 114 | 91.3 (inactive) | 100 (inactive) |
| NC(=O)OCC(COC(N)=O)c1ccccc1 [Felbamate] | 111 ± 15 | 109 ± 1.2 | 97 (inactive) | 93.1 (inactive) |
| C#CCn1c(=O)c2c(ncn2C)n(C)c1=O [3,7-Dimethyl-I-propargylxanthine] | 99.5 | 97.1 | 91.6 (inactive) | 93.4 (inactive) |
| CCCCCCCCC=CCCCCCCCCCCCC(=O)O [13(E)-Docosenoic acid] | 104 | 108 | 96 (inactive) | 101 (inactive) |
| Cn1c(=O)c2c(nc(C=Cc3cccc(Cl)c3)n2C)n(C)c1=O [8-(3-Chlorostyryl)caffeine] | 106 | 94.1 | 100 (inactive) | 99.1 (inactive) |
| COc1cc2ncnc(Nc3ccc(NC(=O)c4ccccc4)cc3)c2cc1OC [Aurora Kinase Inhibitor II] | 77.8 | 54.8 | 111 (inactive) | 133 (inactive) |
| Cn1cc[nH]c1=S [Methimazole] | 107 | 103 | 97.9 (inactive) | 102 (inactive) |
| COc1ccc(CC(N)C(=O)NC2C(CO)OC(n3cnc4c(N(C)C)ncnc43)C2O)cc1 (configuration not stated) [Puromycin] | 24.1 ± 7.4 | 99.2 ± 15 | 94 (inactive) | 90.9 (inactive) |
| NS(=O)(=O)c1cccc2c1c([N+](=O)[O-])cc1nc([O-])c([O-])nc12.[Na+].[Na+] [NBQX disodium] | 104 | 103 | 93.8 (inactive) | 91.8 (inactive) |
| O=C(CCCN1CCC(O)(c2cccc(C(F)(F)F)c2)CC1)c1ccc(F)cc1 [Trifluperidol] | 100 | 95.7 | 97.3 (inactive) | 102 (inactive) |
| O=C(CCCN1CC=C(n2c(=O)[nH]c3ccccc32)CC1)c1ccc(F)cc1 [Droperidol] | 107 | 98.1 | 91.1 (inactive) | 89.2 (inactive) |
| CC(O)C1C(=O)N2C(C(=O)O)=C(SCCN=CN)CC12 (configuration not stated) [Imipenem] | 111 | 109 | 97.1 (inactive) | 102 (inactive) |
| O=C(O)[C@@H]1C[C@H](C(=O)O)N1 [cis-Azetidine-2,4-dicarboxylic acid] | 103 | 101 | 105 (inactive) | 109 (inactive) |
| Nc1cc(-c2ccncc2)c[nH]c1=O [amrinone] | 99.8 | 105 | 100 (inactive) | 114 (inactive) |
| Cc1cccc(C(=O)NCN2CCN(c3ccccc3C#N)CC2)c1.O=C(O)C=CC(=O)O [PD 168,077 maleate] | 105 | 107 | 97.3 (inactive) | 99.3 (inactive) |
| CCCCCCCCCCCCCCCCCCc1ccc(C(=O)/C=C/C(=O)O)cc1 [(2E)-4-(4-octadecylphenyl)-4-oxo-2-butenoic acid] | 100 | 105 | 97.6 (inactive) | 107 (inactive) |
| O=c1cc(N2CCOCC2)oc2c1ccc1ccccc12 [NU 7026 - 2-(4-Morpholinyl)-4H-naphthol[1,2-b]pyran-4-one] | 96 | 106 | 94 (inactive) | 105 (inactive) |
| COC(=O)c1cnn(-c2ccc(F)cc2F)c1/C=N/NC(=S)NC(C)(C)C | 95.9 | 101 | 99 (inactive) | 102 (inactive) |
| CCn1cc(C(=O)O)c(=O)c2cc(F)c(N3CCNCC3)cc21 [Norfloxacin] | 100 | 108 | 105 (inactive) | 101 (inactive) |
| Brc1c(Br)c(Br)c2[nH]cnc2c1Br [4,5,6,7-tetrabromo-1H-benzimidazole] | 69.9 | 71.5 | 111 (inactive) | 103 (inactive) |
| CC1CNc2c(cccc2S(=O)(=O)NC(CCCN=C(N)N)C(=O)N2CCC(C)CC2C(=O)O)C1 (configuration not stated) [Argatroban] | 107 | 104 | 94.1 (inactive) | 112 (inactive) |
| CCOC(=O)[C@@H](N)CCC(=O)N[C@@H](CSCc1ccccc1)C(=O)N[C@@H](C(=O)OCC)c1ccccc1 | 97.6 | 100 | 92.9 (inactive) | 109 (inactive) |
